# Test results reported in PubChem BioAssay (EPA / NIEHS).
# Active and inactive are the calls of the source. Rule for the calls: active = hit-call score of the fitted dose curve at least 0.9, where 1 is the maximum; inactive = score below 0.9.
# Experiments:
# Settings in all cases: mRNA level, 48 h; actives raise or lower the signal
# [1] = read-out: Cyclin D2 (CCND2), CCND2 (gene 894); experiment: LTEA_HepaRG_CCND2: Life Technologies and Expression Analysis (LTEA) Assay for Cyclin D2 (CCND2) using HepaRG (AID 2283449);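 note: CCND2 transcript measured by TaqMan qRT-PCR and normalised to three housekeeping genes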
# Method in brief: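 Chemicals in 0.5% DMSO, eight half-log concentrations from 100 uM top, were applied in duplicate for 48 h to human HepaRG cells in serum-free induction medium. CCND2 mRNA by TaqMan qRT-PCR, normalised to ACTB/GAPDH/POLR2A; bidirectional fit versus DMSO.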
# [2] = read-out: Cyclin Dependent Kinase Inhibitor 1A (CDKN1A), CDKN1A (gene 1026); experiment: LTEA_HepaRG_CDKN1A: Life Technologies and Expression Analysis (LTEA) Assay for Cyclin Dependent Kinase Inhibitor 1A (CDKN1A) using HepaRG (AID 2283450)
# Method in brief: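 HepaRG, 48 h dosing, 8-pt half-log series from 100 uM top, 0.5% DMSO vehicle, duplicates. Readout: TaqMan qRT-PCR of CDKN1A transcript, housekeeping-normalized (ACTB, GAPDH, POLR2A). Up/down curve fit relative to DMSO.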
# [3] = read-out: Cyclin D1 (CCND1), CCND1 (gene 595); experiment: LTEA_HepaRG_CCND1: Life Technologies and Expression Analysis (LTEA) Assay for Cyclin D1 (CCND1) using HepaRG (AID 2283451)
# Method in brief: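 qRT-PCR (Fluidigm 96.96 array) read-out of transcript level, housekeeping-normalized (ACTB/GAPDH/POLR2A). HepaRG cells, 48 h chemical exposure, 8-point half-log series from 100 uM, 0.5% DMSO vehicle; gain or loss relative to DMSO baseline.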
# [4] = read-out: catalase (CAT), CAT (gene 847); experiment: LTEA_HepaRG_CAT: Life Technologies and Expression Analysis (LTEA) Assay for catalase (CAT) using HepaRG (AID 2283452)
# Method in brief: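 HepaRG cells in serum-free induction medium, 0.5% DMSO vehicle, exposed 48 h in duplicate over 8 half-log concentrations from 100 uM. CAT mRNA measured by qRT-PCR, normalized to ACTB, GAPDH, POLR2A; bidirectional fit versus DMSO.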
# [5] = read-out: flavin-containing dimethylaniline monooxygenases 3 (FMO3), FMO3 (gene 2328); experiment: LTEA_HepaRG_FMO3: Life Technologies and Expression Analysis (LTEA) Assay for flavin-containing dimethylaniline monooxygenases 3 (FMO3) using HepaRG (AID 2283453)
# Method in brief: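 Differentiated HepaRG cells in serum-free induction medium, exposed 48 h in duplicate to 8 half-log concentrations up to 100 uM in 0.5% DMSO. FMO3 mRNA by qRT-PCR, normalized to ACTB, GAPDH, POLR2A; bidirectional fit vs DMSO.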
# [6] = read-out: Cytochrome P450 (CYP1A1), CYP1A1 (gene 1543); experiment: LTEA_HepaRG_CYP1A1: Life Technologies and Expression Analysis (LTEA) Assay for Cytochrome P450 (CYP1A1) using HepaRG (AID 2283454)
# Method in brief: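 qRT-PCR read-out: CYP1A1 transcript normalized to three housekeeping genes, fitted bidirectionally against 0.5% DMSO vehicle baseline. Human HepaRG cells, 48 h chemical exposure, 8-point half-log series topping at 100 uM.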
# [7] = read-out: CFLAR gene, CFLAR (gene 8837); experiment: LTEA_HepaRG_CFLAR: Life Technologies and Expression Analysis (LTEA) Assay for CFLAR gene using HepaRG (AID 2283455)
# Method in brief: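 Differentiated HepaRG cells in serum-free induction medium were exposed 48 h in duplicate to eight half-log concentrations up to 100 uM in 0.5% DMSO; mRNA measured by TaqMan qRT-PCR, normalized to ACTB, GAPDH, POLR2A; bidirectional fitting versus DMSO.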
# [8] = read-out: Forkhead box O1 (FOXO1), FOXO1 (gene 2308); experiment: LTEA_HepaRG_FOXO1: Life Technologies and Expression Analysis (LTEA) Assay for Forkhead box O1 (FOXO1) using HepaRG (AID 2283456)
# Method in brief: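 Differentiated HepaRG cells, in serum-free induction medium with 0.5% DMSO, exposed 48 h in duplicate to 8-point half-log series from 100 uM. FOXO1 mRNA measured by TaqMan qRT-PCR, normalized to ACTB, GAPDH, POLR2A; bidirectional fit versus DMSO.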
# [9] = read-out: growth arrest and DNA damage 45 (GADD45A), GADD45A (gene 1647); experiment: LTEA_HepaRG_GADD45A: Life Technologies and Expression Analysis (LTEA) Assay for growth arrest and DNA damage 45 (GADD45A) using HepaRG (AID 2283458)
# Method in brief: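 Cells plated and cultured 48 h, switched to serum-free induction medium, then dosed for 48 h (100 uM top, half-log dilutions, 0.5% DMSO). RNA was isolated and transcript measured by Fluidigm qRT-PCR.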
# [10] = read-out: Forkhead box O3 (FOXO3), FOXO3 (gene 2309); experiment: LTEA_HepaRG_FOXO3: Life Technologies and Expression Analysis (LTEA) Assay for Forkhead box O3 (FOXO3) using HepaRG (AID 2283459)
# Method in brief: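 Differentiated human HepaRG cells, 48 h post-plating, exposed in duplicate for 48 h in serum-free induction medium; 8-point half-log series from 100 uM in 0.5% DMSO. FOXO3 mRNA by TaqMan qRT-PCR, normalized to ACTB/GAPDH/POLR2A; bidirectional fit versus DMSO.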
# [11] = read-out: growth arrest and DNA damage 45 (GADD45B), GADD45B (gene 4616); experiment: LTEA_HepaRG_GADD45B: Life Technologies and Expression Analysis (LTEA) Assay for growth arrest and DNA damage 45 (GADD45B) using HepaRG (AID 2283461)
# Method in brief: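 qRT-PCR read-out (Fluidigm TaqMan, housekeeping-normalized) of mRNA change in human HepaRG cells after 48 h chemical exposure; 8-point curve, top 100 uM, half-log steps, 0.5% DMSO vehicle; gain or loss fitted relative to DMSO baseline.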
# [12] = read-out: ABC Transporter (ABCC3), ABCC3 (gene 8714); experiment: LTEA_HepaRG_ABCC3: Life Technologies and Expression Analysis (LTEA) Assay for ABC Transporter (ABCC3) using HepaRG (AID 2283462)
# Method in brief: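 qRT-PCR read-out of ABCC3 transcript, normalized to three housekeeping genes (ACTB, GAPDH, POLR2A), after 48 h chemical exposure of human HepaRG cells. Eight half-log concentrations, highest 100 uM, in 0.5% DMSO; gain or loss fitted relative to DMSO baseline.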
# [13] = read-out: ABC Transporter (ABCB11), ABCB11 (gene 8647); experiment: LTEA_HepaRG_ABCB11: Life Technologies and Expression Analysis (LTEA) Assay for ABC Transporter (ABCB11) using HepaRG (AID 2283463)
# Method in brief: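 Differentiated human HepaRG cells in serum-free induction medium, dosed in duplicate for 48 h. Eight-point half-log series from 100 uM in 0.5% DMSO; ABCB11 mRNA by qRT-PCR, normalized to ACTB, GAPDH, POLR2A, fitted bidirectionally versus DMSO.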
# [14] = read-out: ABC Transporter (ABCC2), ABCC2 (gene 1244); experiment: LTEA_HepaRG_ABCC2: Life Technologies and Expression Analysis (LTEA) Assay for ABC Transporter (ABCC2) using HepaRG (AID 2283464)
# Method in brief: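 qRT-PCR (TaqMan, Fluidigm array) read-out of ABCC2 mRNA, normalized to three housekeeping genes. Differentiated HepaRG cells were treated 48 h in serum-free induction medium with 8-point half-log series from 100 uM in 0.5% DMSO; curves fitted bidirectionally relative to DMSO.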
# [15] = read-out: Broad substrate specificity ATP-binding cassette transporter ABCG2 (Homo sapiens) (UniProt Q9UNQ0); experiment: LTEA_HepaRG_ABCG2: Life Technologies and Expression Analysis (LTEA) Assay for ABC Transporter (ABCG2) using HepaRG (AID 2283465)
# Method in brief: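 Differentiated HepaRG cells were exposed for 48 h in serum-free induction medium to 8 half-log concentrations, top 100 uM, in 0.5% DMSO. ABCG2 mRNA was measured by qRT-PCR, normalized to ACTB, GAPDH and POLR2A, with bidirectional fitting versus DMSO.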
# [16] = read-out: ATP-citrate lyase (ACLY), ACLY (gene 47); experiment: LTEA_HepaRG_ACLY: Life Technologies and Expression Analysis (LTEA) Assay for ATP-citrate lyase (ACLY) using HepaRG (AID 2283466)
# Method in brief: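 Differentiated HepaRG cells exposed 48 h in serum-free induction medium to eight half-log concentrations up to 100 uM in 0.5% DMSO, duplicates. Transcript measured by Fluidigm TaqMan qRT-PCR, normalized to ACTB, GAPDH, POLR2A; bidirectional fit versus DMSO.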
# [17] = read-out: Peroxisomal acyl-coenzyme A oxidase 1 (ACOX1) gene, ACOX1 (gene 51); experiment: LTEA_HepaRG_ACOX1: Life Technologies and Expression Analysis (LTEA) Assay for Peroxisomal acyl-coenzyme A oxidase 1 (ACOX1) gene using HepaRG (AID 2283467)
# Method in brief: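 HepaRG cells, plated 48 h then switched to serum-free induction medium, were exposed in duplicate for 48 h to 8-point half-log concentrations up to 100 uM in 0.5% DMSO. ACOX1 mRNA was measured by qRT-PCR, normalized to ACTB/GAPDH/POLR2A, and fitted bidirectionally versus DMSO.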
# [18] = read-out: Alkaline Phosphatase, Placental (ALPP) gene, ALPP (gene 250); experiment: LTEA_HepaRG_ALPP: Life Technologies and Expression Analysis (LTEA) Assay for Alkaline Phosphatase, Placental (ALPP) gene using HepaRG (AID 2283468)
# Method in brief: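 qRT-PCR readout of ALPP mRNA (Fluidigm TaqMan), normalized to ACTB/GAPDH/POLR2A, after 48 h chemical exposure of HepaRG cells; 8-point half-log series, top 100 uM, 0.5% DMSO vehicle. Bidirectional curve fit versus DMSO baseline.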
# [19] = read-out: ABC Transporter (ABCB1), ABCB1 (gene 5243); experiment: LTEA_HepaRG_ABCB1: Life Technologies and Expression Analysis (LTEA) Assay for ABC Transporter (ABCB1) using HepaRG (AID 2283460)
# Method in brief: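 HepaRG cells exposed in duplicate for 48 h in serum-free induction medium to eight half-log concentrations up to 100 uM in 0.5% DMSO. ABCB1 mRNA quantified by qRT-PCR, normalised to ACTB, GAPDH and POLR2A; fitted bidirectionally versus DMSO.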
# Chain of Broad substrate specificity ATP-binding cassette transporter ABCG2 (Homo sapiens) (Q9UNQ0 whole entry, looked up): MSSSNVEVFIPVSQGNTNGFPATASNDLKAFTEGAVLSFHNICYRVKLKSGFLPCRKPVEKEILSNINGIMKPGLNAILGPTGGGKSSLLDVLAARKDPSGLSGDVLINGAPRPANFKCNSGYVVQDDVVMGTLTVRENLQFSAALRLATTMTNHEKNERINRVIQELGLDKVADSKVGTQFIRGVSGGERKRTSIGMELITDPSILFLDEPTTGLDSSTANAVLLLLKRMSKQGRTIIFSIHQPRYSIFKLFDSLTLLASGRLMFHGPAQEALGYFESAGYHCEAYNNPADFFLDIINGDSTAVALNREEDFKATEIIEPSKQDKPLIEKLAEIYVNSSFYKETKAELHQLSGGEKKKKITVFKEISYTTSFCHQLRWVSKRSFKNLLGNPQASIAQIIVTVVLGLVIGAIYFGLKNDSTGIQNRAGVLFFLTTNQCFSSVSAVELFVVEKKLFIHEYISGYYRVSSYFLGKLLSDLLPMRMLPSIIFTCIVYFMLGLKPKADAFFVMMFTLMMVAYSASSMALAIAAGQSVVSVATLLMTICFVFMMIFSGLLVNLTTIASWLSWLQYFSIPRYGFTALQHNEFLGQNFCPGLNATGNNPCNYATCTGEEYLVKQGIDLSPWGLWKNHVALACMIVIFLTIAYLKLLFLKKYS
compound,measurement,setting,value
NS(=O)(=O)c1cc2c(cc1Cl)NCNS2(=O)=O,outcome,[1],inactive
same,outcome,[2],inactive
same,outcome,[3],inactive
same,outcome,[4],inactive
same,outcome,[5],inactive
same,outcome,[6],inactive
same,outcome,[7],inactive
same,outcome,[8],inactive
same,outcome,[9],inactive
same,outcome,[10],inactive
same,outcome,[11],inactive
same,outcome,[12],inactive
same,outcome,[13],inactive
same,outcome,[14],inactive
same,outcome,[15],inactive
same,outcome,[16],inactive
same,outcome,[17],inactive
same,outcome,[18],inactive
CC(CO)OC(C)CO (stereo unspecified) (tested in a mixture with another compound),outcome,[1],inactive
same,outcome,[2],inactive
same,outcome,[3],inactive
same,outcome,[4],inactive
same,outcome,[5],inactive
same,AC50,[6],50 µM (active)
same,outcome,[7],inactive
same,outcome,[8],inactive
same,outcome,[9],inactive
same,outcome,[10],inactive
same,outcome,[11],inactive
same,outcome,[12],inactive
same,outcome,[13],inactive
same,outcome,[14],inactive
same,outcome,[15],inactive
same,outcome,[16],inactive
same,outcome,[17],inactive
same,outcome,[18],inactive
Oc1ccc2ccccc2c1N=Nc1ccccc1,outcome,[1],inactive
same,outcome,[2],inactive
same,AC50,[4],9.92 µM (active)
same,AC50,[5],10.4 µM (active)
same,AC50,[6],0.14 µM (active)
same,AC50,[7],11.3 µM (active)
same,outcome,[8],inactive
same,outcome,[9],inactive
same,AC50,[10],7.86 µM (active)
same,outcome,[19],inactive
same,AC50,[11],31 µM (active)
same,outcome,[12],inactive
same,AC50,[13],6.98 µM (active)
same,outcome,[14],inactive
same,AC50,[15],30.3 µM (active)
same,outcome,[16],inactive
same,AC50,[17],11.1 µM (active)
same,outcome,[18],inactive
Cc1ccc(C)c(O)c1C,outcome,[1],inactive
same,outcome,[2],inactive
same,outcome,[4],inactive
same,outcome,[5],inactive
same,AC50,[6],68 µM (active)
same,outcome,[7],inactive
same,outcome,[8],inactive
same,outcome,[9],inactive
same,outcome,[10],inactive
same,outcome,[19],inactive
same,outcome,[11],inactive
same,outcome,[12],inactive
same,outcome,[13],inactive
same,outcome,[14],inactive
same,outcome,[15],inactive
same,outcome,[16],inactive
same,outcome,[17],inactive
same,outcome,[18],inactive
COc1cc(C=O)ccc1O,outcome,[1],inactive
same,outcome,[2],inactive
same,outcome,[4],inactive
same,outcome,[5],inactive
same,outcome,[6],inactive
same,outcome,[7],inactive
same,outcome,[8],inactive
same,outcome,[9],inactive
same,outcome,[10],inactive
same,outcome,[19],inactive
same,outcome,[11],inactive
same,outcome,[12],inactive
same,outcome,[13],inactive
same,outcome,[14],inactive
same,outcome,[15],inactive
same,outcome,[16],inactive
same,outcome,[17],inactive
same,outcome,[18],inactive
CC(=O)Oc1ccccc1C(=O)O,outcome,[1],inactive
same,outcome,[2],inactive
same,outcome,[3],inactive
same,outcome,[4],inactive
same,outcome,[5],inactive
same,AC50,[6],50 µM (active)
same,outcome,[7],inactive
same,outcome,[8],inactive
same,outcome,[9],inactive
same,outcome,[10],inactive
same,outcome,[11],inactive
same,outcome,[12],inactive
same,outcome,[13],inactive
same,outcome,[14],inactive
same,outcome,[15],inactive
same,outcome,[16],inactive
same,outcome,[17],inactive
same,outcome,[18],inactive
CCCCCCCCCCCCCO,outcome,[1],inactive
same,outcome,[2],inactive
same,outcome,[4],inactive
same,outcome,[5],inactive
same,outcome,[6],inactive
same,outcome,[7],inactive
same,outcome,[8],inactive
same,outcome,[9],inactive
same,outcome,[10],inactive
same,outcome,[19],inactive
same,outcome,[11],inactive
same,outcome,[12],inactive
same,outcome,[13],inactive
same,outcome,[14],inactive
same,outcome,[15],inactive
same,outcome,[16],inactive
same,outcome,[17],inactive
same,outcome,[18],inactive
